Sampled rows, rich in hits. Any-hit rate of the full collection: about 17%.
TDP1 cell CPT: qHTS for Inhibitors of human tyrosyl-DNA phosphodiesterase 1 (TDP1): qHTS in cells in presence of CPT. chicken DT40 Tdp1-/-;hTDP1 cells + 20 nM CPT, ATP luminescence, 48 h. Potency, µM (series often up to 46.2 µM), inactives show at the highest dose activity change, negative = growth inhibition, hits mostly inhibitors. actives 12% (n = 420,000). AID 686979, 2013; note: % is set by controls: 0 for no effect and ±100 for the full control effect; nearly all actives have a fitted effect of over 55% in size
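Chicken DT40 Tdp1-/- cells stably complemented with human TDP1 were seeded at 400 cells/well in medium containing 20 nM camptothecin, exposed to pin-transferred compounds, and grown at 37 °C for at least 48 hr. Viability was read as ATP luminescence.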
TDP1 cell noCPT: qHTS for Inhibitors of human tyrosyl-DNA phosphodiesterase 1 (TDP1): qHTS in cells in absence of CPT | DT40 Tdp1-/- hTDP1 cells, no CPT, ATP luminescence, 48 h | Potency, µM (highest dose often 46.2 µM), without a hit: at the top dose activity change, negative = growth inhibition, actives largely listed as inhibitors | actives 15% (n = 420,000); note: % is set by controls: 0 for no effect and ±100 for the full control effect; nearly all actives have a fitted effect of over 55% in size
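Seeded 400 DT40-hTDP1 cells/well (vehicle DMSO, no 20 nM CPT); pinned compounds; ≥48 hr at 37 °C; CellTiter-Glo luminescence as viability measure.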
ClpP mod: qHTS Assay for Activators of ClpP | ATP-dependent Clp protease proteolytic subunit (Bacillus subtilis (strain 168)), P80244 | purified B. subtilis ClpP, FRET peptide cleavage, 20 min | Potency, µM (top dose mostly 57.5 µM), without a hit: at the top dose activity change, negative = active | actives 1.9% (n = 340,000) | AID 651965, 2013; active = well fitted falling curve with a large enough effect; inconclusive = small, poorly fitted or top-dose-only effect; inactive = no such curve, though single readings can be large or run the other way; note: the source files actives as falling curves though it sought activators and does not explain the sign; nearly all actives have a fitted effect of over 65% in size
Target sequence (P80244 whole entry, looked up): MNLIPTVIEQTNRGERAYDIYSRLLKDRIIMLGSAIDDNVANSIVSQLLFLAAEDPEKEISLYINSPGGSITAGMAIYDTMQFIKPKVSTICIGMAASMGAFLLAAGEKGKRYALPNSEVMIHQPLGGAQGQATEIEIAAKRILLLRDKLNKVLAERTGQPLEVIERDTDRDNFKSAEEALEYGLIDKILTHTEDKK
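FRET quenching reversal measured ClpP activation: 10 microg/mL B. subtilis ClpP at pH 8 with the FRET-FV decapeptide, read at 430 nm after 320 nm excitation. The 20-min minus 0-min signal was scaled between DMSO/no-enzyme wells and ADEP (5.8 microM final).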
TDP1 inh: qHTS Assay for Inhibitors of Tyrosyl-DNA Phosphodiesterase (TDP1). Tyrosyl-DNA phosphodiesterase 1 (Homo sapiens), Q9NUW8. recombinant TDP1, AlphaScreen DNA substrate cleavage. Potency, µM (titrated, usually from 130 µM), for the others: at the top dose activity change, negative = inhibition, most hits filed as inhibitors. actives 0.28% (n = 350,000); note: % is set by controls: 0 for no effect and ±100 for the full control effect; nearly all actives have a fitted effect of over 40% in size
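Steps: enzyme plus compound, 15 min RT; add biotin/phosphotyrosine-FITC oligonucleotide (15 nM final), react 5 min; add donor/acceptor beads (10 ug/ml final), 10 min; read AlphaScreen. Tdp1 at 1 nM final.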
Numbers without * were called inactive; u = inconclusive; x = no result shown; [ ] = remark or other dose. Unless noted, calls come from the whole dose curve; as a rule, active = well fitted curve in the direction sought with a large enough effect; inconclusive = small, poorly fitted or top-dose-only effect, or another doubt; inactive = no such curve, though single readings can be large; an effect the other way counts as inactive or inconclusive. Potency is the fitted concentration of half-maximal effect.

SMILES	TDP1 cell CPT	TDP1 cell noCPT	ClpP mod	TDP1 inh
CCCCOc1ccc(-c2n[nH]c(=S)n2Cc2ccccc2)cc1	u	25.9µM*	x	x
CCSc1nnc(CNC(=O)C23CC4CC(CC(C4)C2)C3)n1C1CCCCC1	23.1µM*	25.9µM*	-1.4%	1.9%
COc1ccc2c(c1OC)C(=O)N1c3ccccc3C(=O)N(Cc3ccco3)C21 (stereo not drawn)	10µM*	20µM*	-3.8%	-0.2%
COc1ccc(NC(=O)c2cc3ccccc3o2)c(OC)c1	u	u	410.5%	1.9%
COCCn1c(SCC(=O)Nc2ccc(F)cc2)nc2ccccc2c1=O	u	u	-0.4%	x
COC(=O)[C@@H]1CCCN1Cc1ccc2c(c1)CN(Cc1cccn1-c1ncccn1)CCO2	u	-26.1%	x	x
C=CCNc1nc(NCCOc2ccccc2Cl)c2sc(-c3ccccc3)cc2n1	14.6µM*	14.6µM*	28.2µM*	x
O=S(=O)(c1ccc2nc(N3CCN(c4ccccc4)CC3)ccc2c1)N1CCCCC1	-0.6%	-21.7%	-9.8%	1.4%
CC1(C)S[C@@H]2[C@H](NC(=O)C(c3ccccc3)S(=O)(=O)O)C(=O)N2[C@H]1C(=O)O (stereo partly drawn)	-5.0%	1.1%	x	x
CCCN(CCC)S(=O)(=O)c1ccc(C(=O)Nc2nc(-c3ccccc3)c(C(=O)OCC)s2)cc1	u	u	0.5%	2.7%
O=C(C1CCC1)N1CCCc2cc(S(=O)(=O)N3CCN(c4ccccc4)CC3)ccc21	18.4µM*	u	-2.5%	7.1%
CCCCCCCN(c1ccccc1)[C@@H]1C[C@H]2CCCC(=O)N3CC[C@@H](C1)[C@@H]23	11.6µM*	10.3µM*	-0.9%	x
COc1ccc(Nc2c3ccccc3nc3ccccc23)cc1	u	u	x	7.6%
CCn1c(=N)n(CC(O)COc2ccccc2)c2ccccc21 (stereo not drawn)	x	x	-0.3%	1.9%
CSc1cccc(NC(=O)/C=C/c2ccco2)c1	23.1µM*	u	x	3.4%
CCOC(=O)C1CCCN(C(=O)c2cc(F)cc(F)c2)CC1 (stereo not drawn)	-7.7%	6.6%	-0.4%	x
CC1=C(C(=O)Nc2ccc(C)cc2C)C(c2cc(Br)ccc2F)n2ncc(C(=O)Nc3ccc(C)cc3)c2N1 (stereo not drawn)	u	11.6µM*	20µM*	-5.3%
CCCCn1c(O)c(N=NC(=O)c2ccncc2)c2cc(Br)ccc21	u	u	x	5.5%
COC(=O)c1[nH]c2ccccc2c1NC(=O)Oc1ccccc1	3.9%	9.7%	28.2µM*	-1.2%
O=C(Nc1ccc(Cl)cc1Cl)c1ccc2ncsc2c1	-22.2%	-11.6%	3.9%	x
CSc1nc(N2CCOCC2)c2ccccc2n1	-9.4%	-10.2%	-7.6%	3.3%
COc1ccc(Cl)cc1NS(=O)(=O)c1c(C)[nH]c(=O)[nH]c1=O	-0.1%	u	-1.6%	-2.6%
CCOC(=O)c1ccc(NC(=O)CN(C)S(=O)(=O)c2ccc(Br)s2)cc1	5.3%	u	1.1%	5.3%
CC(C)Oc1ccc(CN2CCC(n3nccc3NC(=O)C3CC3)CC2)cc1	-6.0%	1.7%	0.2%	1.2%
c1ccc(Cn2nnnc2C(c2ccccc2)N2CCN(c3nc4ccccc4s3)CC2)cc1 (stereo not drawn)	u	u	-3.1%	0.0%
SMILES	TDP1 cell CPT	TDP1 cell noCPT	ClpP mod	TDP1 inh
Oc1ccc(C[C@H]2CN([C@@H](Cc3ccccc3)CN3CCCC3CN3C(=S)NC[C@@H]3Cc3ccccc3)C(=S)N2CCc2ccccc2)cc1 (stereo partly drawn)	20.6µM*	16.4µM*	-1.1%	x
CN1CCCCC1C(=O)N1CCC(Oc2cccc(CN3CCN(c4ccccn4)CC3)c2)CC1 (stereo not drawn)	11.9%[9.04 µM]	u	x	x
CC(=O)c1ccc(NC(=O)c2ccc(CSc3ccccc3)o2)cc1	16.4µM*	u	1.0%	2.6%
O=C(Nc1cccc2cccnc12)c1ccc2sc([C@@H]3O[C@H](CO)[C@H](O)[C@H](O)[C@H]3O)nc2c1	u	u	-1.3%	x
CC(C)Oc1ccc(S(=O)(=O)N2CCOCC2)cc1NC(=O)c1ccc(Cl)c(S(=O)(=O)N2CCOCC2)c1	-13.5%	-21.7%	-4.6%	x
CNc1nc(NC#N)nc(SC)n1	20.6µM*	u	0.9%	x
CCOc1ccc(C(=O)N[C@H](C(=O)Nc2ccccc2OC)C(C)C)cc1	-18.3%	u	x	13.5%
O=c1[nH]c(N/N=C/c2ccc(O)cc2)nc2ccccc12	25.9µM*	23.1µM*	-8.2%	0.6%
COc1ccc2nc(Cl)cc(Cl)c2c1	-1.7%	7.7%	x	1.9%
C/C(=N\NC(=O)c1cccnc1)c1ccc(OC2OCCOC2Oc2ccc(/C(C)=N/NC(=O)c3cccnc3)cc2)cc1 (stereo not drawn)	u	20.6µM*	x	6.5%
COc1cc(C(=O)N2CCN(c3ccc([N+](=O)[O-])cc3)CC2)ccc1OCc1c(C)noc1C	u	16.4µM*	1.7%	2.8%
COCCNc1nc(-c2cc(F)ccc2C)c2sc(-c3ccccc3)cc2n1	25.9µM*	14.6µM*	4.6%	x
CCCN1CCN(CC2=C(C(=O)OCC)C(c3ccc(Cl)cc3)NC(=O)N2)CC1 (stereo not drawn)	25.9µM*	25.9µM*	-0.1%	-2.3%
CCOC(=S)SCC(=O)Nc1nc(-c2ccc(Br)cc2)cs1	4.61µM*	4.61µM*	-8.8%	-2.3%
Cc1c(OCc2ccc(C(=O)O)o2)ccc2c3c(c(=O)oc12)CCC3	-20.7%	-8.6%	3.16µM*	x
COc1ccccc1C(=O)N1CCN(c2cccc(C(F)(F)F)c2)CC1	10.3µM*	11.6µM*	0.6%	5.0%
Cc1c(C(=O)N(Cc2cccc(Br)c2)C2CCS(=O)(=O)C2)oc2ccccc12 (stereo not drawn)	u	20.6µM*	0.9%	3.5%
CCN(CC)S(=O)(=O)c1cccc(NC(=O)CCNC(=O)NC23CC4CC(CC(C4)C2)C3)c1	u	u	-0.3%	-4.6%
Cc1[nH]n2c(=O)cc(-c3ccccc3Cl)nc2c1-c1ccccc1	9.2µM*	2.59µM*	-18.1%	13.6%

Bioassay records as filed in PubChem.
